The panel holds about 83,000 compounds, 20% with a hit somewhere; the sample as a whole holds those more often.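 Negative percent growth values reflect cell death: -40 means 40% of the cells present at the start died, and -100 means all died.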 Calls of active or inactive are those of the source.

The assay has as its system TK-10 renal. Nature of the assay: NCI-60 one-dose screen, 48 h (100 = growth as untreated, 0 = no growth, -100 = all killed). The conditions noted are these: 10 µM unless noted. The protocol: Growth inhibition of the TK-10 human tumor cell line is measured as a screen for anti-cancer activity. Cells are grown in 96 well plates and exposed to the test compound for 48 hours. Compounds are tested at a single concentration, which is 10^-5 M for most compounds. The reported endpoint is percent growth (GI% or GIPRCNT), where numbers from 0 - 100% represent growth inhibition, and numbers from -100% - 0 represent cell death. For example, a value of 40 represents 60% growth inhibition. A value of 0 means no net growth occurred over the course of the experiment. A value of -40 indicates 40% of cells at the beginning of the experiment died by the end of the experiment. A value of -100 means all cells are dead at the end of the experiment.
NCI-60 Human Tumor Cell Lines Screen was performed using the standard one-dose NCI protocol, which is described in more detail at https://dtp.cancer.gov/discovery_development/nci-60/default.htm.
Compounds with GIPRCNT values below 10 were considered active. Activity score was based on GIPRCNT using the following formula: […]
Score is 0 for GIPRCNT values of 100 or above, 50 for GIPRCNT values of 0, and 100 for GIPRCNT values of -100.
As for `CC[C@]1(O)C[C@@H]2CN(CCc3c([nH]c4ccccc34)[C@@](C(=O)OC)(c3cc4c(cc3OC)N(C)[C@H]3[C@@](O)(C(=O)OC)[C@H](OC(C)=O)[C@]5(CC)C=CCN6CC[C@]43[C@@H]65)C2)C1`, the growth was 45.5% (inactive). As for `CC1=C(C(=O)OCC2CCN(C(=O)OC(C)(C)C)CC2)[C@H](c2cccc(C#N)c2)C2=C(CC(C)(C)CC2=O)N1`, the growth was 69.7% (inactive). Turning to `O=C1c2cc(Cl)ccc2Oc2cc([N+](=O)[O-])ccc2N1c1ccc(F)cc1F`, the growth is 112% (inactive). Consider `CC[C@]1(O)C[C@@H]2CN(CCc3c([nH]c4ccccc34)[C@@](C(=O)OC)(c3cc4c(cc3OC)N(C)[C@H]3[C@@](O)(C(=O)OC)[C@H](OC(=O)CCCBr)[C@]5(CC)C=CCN6CC[C@]43[C@@H]65)C2)C1`, for which the growth was 46.5% (inactive). Consider `COc1ccc(/C=C2\NC(=O)NC2=O)cc1O`, for which the growth is 109% (inactive). Turning to `Cc1sc2ncn(CC(=O)Nc3ccc(S(N)(=O)=O)cc3)c(=O)c2c1C`, the growth is 109% (inactive). In the case of `COC(=O)c1c2c(c(C)[n+]([O-])c1C)C(=O)C=C(NCc1ccc(F)c(F)c1)C2=O`, the growth was 3.98% (active). As for `Cc1cccc2c(=O)c3c(sc12)c(N1CCNCC1)nc1ccccc13`, the growth is 86.3% (inactive). Turning to `COc1ccccc1C1=C(Br)C(=O)c2nc(C)ccc2C1=O`, the growth was 101% (inactive). `N#C/C(=C1\SC(=O)CN1c1ccccc1)c1nc2ccccc2s1`: the growth is 135% (inactive). Take `O=C1Nc2ccccc2/C1=C/c1ccc[nH]1`: the growth is 63.5% (inactive). Consider `CCCCN1CCN(c2ccc3nc(-c4ccc5nc(-c6ccc(OC)c(OC)c6)[nH]c5c4)[nH]c3c2)CC1`, for which the growth was 14.9% (inactive). In the case of `COc1cc([C@@H]2NC(=O)NC(C)=C2C(=O)Nc2nc(-c3ccc(Cl)cc3)cs2)ccc1O`, the growth was 103% (inactive). `COc1ccc(Cn2cc(Cn3cc(C=C4C(=O)NC(=O)NC4=O)c4ccccc43)nn2)cc1`: the growth was 83.7% (inactive). Take `COc1ccc(CCN2C(=O)CCSC2=S)cc1`: the growth is 39.1% (inactive).

For the molecule `COc1ccc(C2NCCc3c2[nH]c2ccccc32)cc1CN1CCN(c2ccc(F)cc2)CC1` (stereo not given), the growth was 56.6% (inactive). For `COc1ccc(/C=C/C(=O)c2c(C)nc3ccccc3c2/C=C/c2ccccc2)cc1O`, the growth is 125% (inactive).

`O=c1c(-c2nc3ccccc3[nH]2)cc2ccccc2n1Cc1cn(Cc2ccc(N3CCOCC3)cc2)nn1`: the growth is 92.7% (inactive). For `CCN1C(=O)N(c2ccccc2)C2NN=c3s/c(=C4\C(=O)N(C(C)C)c5ccccc54)c(=O)n3C21` (stereo not given), the growth was 74.9% (inactive). `NC1C(N)C(N)C1N` (stereo not given): the growth is 99.1% (inactive). With `COc1c2ccoc2c(/C=C/C=O)c2oc(-c3ccccc3)cc(=O)c12`, the growth is 93.8% (inactive). With `Brc1ccc(Nc2nc3ccccc3nc2Nc2ccc(Br)cc2)cc1`, the growth was -55.4% (active). For `COc1cccc(C2=NN3C(C2)c2ccccc2OC3c2ccc(/C=C3\SC(=O)NC3=O)cc2)c1` (stereo not given), the growth was 102% (inactive). With `CC1CCCCN1CCCNC(=O)c1ccc2c(c1)sc1nc(-c3ccc(F)cc3)cn12` (stereo not given), the growth is 90.4% (inactive). As to `O=c1oc2ccc(Cl)cc2c(=O)n1-c1ccc(I)cc1F`, the growth is 11% (inactive). Take `O=S(=O)(c1ccc(NC(=S)NC23CC4CC(CC(C4)C2)C3)cc1)N1CCCCC1`: the growth is 111% (inactive). For `O=C(Nc1ccc(N2CCNCC2)cc1)c1[nH]ncc1Nc1ncnc2sc3c(c12)CCC3`, the growth was -95.3% (active). In the case of `O=C(NC1CCN(Cc2ccccc2)CC1)c1cc2nc(-c3ccc(Cl)s3)cc(C(F)(F)F)n2n1`, the growth is 84.9% (inactive). In the case of `CC(C)C[C@H](C(=O)N[C@H](C(N)=O)C(C)C)N1CC=CCN(OCc2ccccc2)S1(=O)=O` it was 102% [2.5 µM] (inactive); in that of `COc1ccc(/C=C2/SC(=O)N(CC(=O)N3CCN(c4cc5c(cc4F)c(=O)c(C(=O)O)cn5C4CC4)CC3)C2=O)cc1`, 117% (inactive); in that of `Oc1[nH]c2ccccc2c1N=Nc1nnc2n1N=C(c1ccccc1)CS2`, 94% (inactive). In the case of `Cc1ccc(C(=O)c2oc3ccc4c(C)cc(=O)oc4c3c2C)cc1` it was 27.2% (inactive). For `O=C(Nc1ccc(F)c(Cl)c1)Nc1ccc(Cl)c(Cl)c1`, the growth was 101% (inactive). Take `FC(F)(F)c1cccc(Nc2nc3ccccc3nc2Nc2cccc(C(F)(F)F)c2)c1`: the growth was -50.1% (active). As to `CCOC(=O)CSc1c(-c2ccccc2)c2cc(Cl)ccc2[nH]c1=O`, the growth was 107% (inactive). As for `O=C(c1nc2ccccc2[nH]1)C1C(c2ccc([N+](=O)[O-])cc2)C2CC3CCCCC3N2[C@@]12C(=O)Nc1cc(Cl)ccc12` (stereo not given in full), the growth was 36.7% (inactive). As for `O=c1oc2ccc(Br)cc2c(=O)n1-c1ccc(F)cc1F`, the growth is 11.6% (inactive). As for `Clc1ccc(COc2ccc(Nc3ncnc4onc(-c5ccccc5)c34)cc2)cc1`, the growth is 91.4% (inactive). For the molecule `CN(C)CCNc1cc(-c2ccccc2)nc2ccccc12`, the growth is -68% (active). As for `Nc1cccc(Nc2cc(S(=O)(=O)O)c(N)c3c2C(=O)c2ccccc2C3=O)c1`, the growth was 107% (inactive).
